From PubChem BioAssay (NCI)
Compounds without any hit were thinned out: in the full panel of roughly 83,000, 20% have a hit.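 Compound tested at a single concentration for 48 hours in 96-well plates; a percent growth value below 10 was scored as active.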 Active and inactive are the calls of the source.

What was measured:
Experiment in all cases: NCI-60 one-dose screen, 48 h (100 = growth as untreated, 0 = no growth, -100 = all killed)
[1] = tested on: HCT-15 colon; details: 10 µM unless noted
[2] = tested on: HT29 colon; details: 10 µM unless noted
[3] = tested on: SNB-75 CNS; details: 10 µM unless noted
[4] = tested on: SNB-19 CNS; details: 10 µM unless noted
[5] = tested on: U251 CNS; details: 10 µM unless noted
[6] = tested on: PC-3 prostate; details: 10 µM unless noted
[7] = tested on: SK-MEL-5 melanoma; details: 10 µM unless noted
[8] = tested on: UACC-62 melanoma; details: 10 µM unless noted
[9] = tested on: LOX IMVI melanoma; details: 10 µM unless noted
[10] = tested on: SK-MEL-28 melanoma; details: 10 µM unless noted
[11] = tested on: SK-MEL-2 melanoma; details: 10 µM unless noted
[12] = tested on: SN12C renal; details: 10 µM unless noted
[13] = tested on: UO-31 renal; details: 10 µM unless noted
[14] = tested on: TK-10 renal; details: 10 µM unless noted
[15] = tested on: ACHN renal; details: 10 µM unless noted
[16] = tested on: CAKI-1 renal; details: 10 µM
[17] = tested on: CCRF-CEM leukemia; details: 10 µM unless noted
[18] = tested on: MOLT-4 leukemia; details: 10 µM unless noted
[19] = tested on: EKVX NSCLC; details: 10 µM unless noted
[20] = tested on: A498 renal; details: 10 µM unless noted

Measured: growth

O=S(=O)(NC1CC2CCC1C2)c1ccc2c(c1)C(=NO)c1cc(S(=O)(=O)NC3CC4CCC3C4)ccc1-2 (stereo unspecified)
active: [5] -64.2% | [9] -90.5% | [13] -93% | [15] -95.4% | [16] -97.5% | [17] -18.8%
inactive: [1] 31.2% | [2] 22.3% | [3] 37.2% | [4] 63.3% | [6] 59.2% | [7] 93% | [8] 71% | [10] 92.3% | [11] 98.1% | [12] 34.6% | [14] 95.6% | [18] 47.1%

Cc1ccccc1/C=C/c1nn2c(-c3ccoc3C)nnc2s1
inactive: [1] 97.9% | [2] 97.7% | [3] 111% | [4] 90.8% | [5] 97.6% | [6] 99.4% | [7] 98.4% | [8] 88% | [9] 101% | [10] 94.9% | [19] 100% | [12] 101% | [13] 85.4% | [14] 95.5% | [15] 102% | [16] 89.8% | [20] 89.5% | [17] 108%

C=CCn1c(SCC(=O)Nc2cccc(C(=O)/C=C/c3ccc(C)cc3)c2)nc2ccccc2c1=O
inactive: [1] 62% | [2] 72.7% | [3] 78.4% | [4] 81.7% | [5] 72% | [6] 72.5% | [7] 97.2% | [8] 76.7% | [9] 73.8% | [10] 95.3% | [19] 91.5% | [12] 91.5% | [13] 63.9% | [14] 105% | [15] 89.5% | [16] 80% | [20] 85.9% | [17] 98.4%

COc1ccc([C@H]2[C@H](O)C(=O)N2c2cc(OC)c(OC)c(OC)c2)cc1
inactive: [3] 49.6% | [4] 29% | [6] 13.9% | [8] 20.6% | [9] 15.1% | [10] 62.8% | [19] 44.4% | [12] 20.3% | [13] 32.4% | [14] 69.8% | [15] 26.8% | [16] 28.4% | [17] 26.7%
active: [1] 9.24% | [2] -2.31% | [5] 8.04% | [7] 0.112% | [20] -17.5%

COCCOc1ccc(-c2csc(NC(C)=O)n2)cc1NS(=O)(=O)c1cccc2c(N(C)C)cccc12
active: [14] -21.2%
inactive: [1] 94.5% | [2] 89.3% | [3] 94.2% | [4] 71% | [5] 99.5% | [6] 68.5% | [7] 78.8% | [8] 60.8% | [9] 98.4% | [10] 83.1% | [19] 85.2% | [12] 79.8% | [13] 64.2% | [15] 72% | [16] 71.3% | [20] 74.8% | [17] 105%

C/C(Cc1ccc(Cl)cc1)=C(/c1ccccc1)c1ccc(OCCN)cc1
inactive: [1] 101% | [2] 102% | [3] 98.2% | [4] 92.9% | [5] 100% | [6] 99% | [7] 99.1% | [8] 91.7% | [9] 98% | [10] 96% | [19] 98.7% | [12] 103% | [13] 89.7% | [14] 100% | [15] 99.4% | [16] 92.5% | [20] 95.8% | [17] 110%

O=C1c2c(c3c4ccc(Br)cc4oc3c3[nH]c4ccccc4c23)C(=O)N1CCO
inactive: [1] 53% | [2] 58.3% | [3] 88.7% | [4] 32.8% | [5] 23.5% | [6] 51.6% | [7] 17.3% | [8] 23.5% | [10] 70.2% | [19] 53.7% | [12] 34% | [13] 25.6% | [14] 107% | [15] 12% | [16] 23.6% | [20] 52.4% | [17] 21.7%
active: [9] 7.54%

C=CCn1c(SCC(=O)Nc2cccc(C(=O)/C=C/c3cccc([N+](=O)[O-])c3)c2)nc2ccccc2c1=O
inactive: [1] 79.3% | [2] 94.9% | [3] 85.5% | [4] 90.2% | [5] 87.9% | [6] 87.4% | [7] 98.6% | [8] 77.2% | [9] 72.8% | [10] 95.4% | [19] 96% | [12] 98.3% | [13] 79% | [14] 98.4% | [15] 96.5% | [16] 81.2% | [20] 81.1% | [17] 94.5%

C/C(=C(/c1ccc(O)cc1)c1ccc(OCCN2CCCC2)cc1)c1ccc(Cl)cc1
active: [1] -19.1% | [2] -52.3% | [8] -17.7% | [9] -19.2% | [10] -70%
inactive: [3] 62.5% | [4] 49.1% | [5] 20.3% | [6] 46.9% | [7] 54.3% | [19] 57.4% | [12] 66% | [13] 53.8% | [14] 84.5% | [15] 33.7% | [16] 41.9% | [20] 56.5% | [17] 43.6%

CCCCCCNC(=O)Oc1ccc(/C(=C(\C)c2ccc(OC)cc2)c2ccc(OCCN(C)C)cc2)cc1
inactive: [1] 30.8% | [2] 15.8% | [3] 77.2% | [4] 74.9% | [5] 58.8% | [6] 66.2% | [7] 69.9% | [8] 89.4% | [10] 76.2% | [11] 99.8% | [19] 75% | [12] 78.8% | [14] 107% | [15] 88.3% | [16] 82.9% | [17] 67.3% | [18] 44.5%
active: [9] -48.5%

CNC(=O)c1cc(Oc2ccc3nc(NC(=O)c4ccc(CN5CCCN(C)CC5)c(C(F)(F)F)c4)sc3c2)ccn1
inactive: [3] 47.5% | [6] 22.2% | [19] 40.1% | [12] 54.9% | [14] 47.9% | [16] 14.6% | [20] 66.2%
active: [1] -21.4% | [2] -75.5% | [4] 7.5% | [5] 1.82% | [7] -59.9% | [8] -7.16% | [9] -81.9% | [10] -74% | [13] 4.18% | [15] 4.16% | [17] 8.38% | [18] -35.2%

O=C(/C=C/Nc1ccc(S(=O)(=O)O)cc1)c1ccc(F)cc1
inactive: [1] 96.4% | [2] 103% | [3] 92.4% | [4] 93.4% | [5] 98% | [6] 96.1% | [7] 99.2% | [8] 93.5% | [9] 95.9% | [10] 101% | [19] 107% | [12] 105% | [13] 91.8% | [14] 97.2% | [15] 101% | [16] 90.4% | [20] 93% | [17] 98.5% | [18] 102%

C/C=C/C=C1\C[C@H]2CO[C@H](O2)C1=O
inactive: [1] 80.8% | [2] 108% | [3] 106% | [4] 95.6% | [5] 97.4% | [6] 96.5% | [7] 98.5% | [8] 89.5% | [9] 49.3% | [10] 104% | [19] 103% | [12] 100% | [13] 88.2% | [14] 108% | [15] 103% | [16] 98% | [20] 103% | [17] 78.9% | [18] 90.4%

COc1cc(O)c2c(c1)/C=C/C[C@H](O)[C@H](O)C(=O)/C=C\C[C@H](C)OC2=O
active: [1] -47.5% | [2] 1.76% | [3] -2.99% | [7] -57.9% | [8] -16.3% | [9] -42.7% | [10] -3.57% | [12] 7.02% | [15] 6.98% | [17] 8.51% | [18] 5.34%
inactive: [4] 52.3% | [5] 34.6% | [6] 42.6% | [19] 44.2% | [13] 13.1% | [14] 34.7% | [16] 13.6%

COc1ccc(C2C(C#N)=C(N)Oc3c2sc2ccc(C)cc32)cc1 (stereo unspecified)
inactive: [1] 19.2% | [2] 25.3% | [4] 38.6% | [5] 26.9% | [6] 33.1% | [8] 23.4% | [9] 38% | [10] 55.6% | [19] 53.4% | [12] 34.9% | [13] 41.7% | [14] 81.4% | [15] 44.9% | [16] 32.1% | [17] 26.4% | [18] 45%
active: [3] -3.3% | [7] 2.75%

CCN1C(=O)N(CC)C2C1NN=C1SC(c3ccccc3)=CC(=O)N12 (stereo unspecified)
inactive: [1] 19.2% | [3] 14% | [4] 31.8% | [5] 14.5% | [6] 17.1% | [7] 38.2% | [8] 19.4% | [9] 40.1% | [10] 59.5% | [19] 45.6% | [12] 36.7% | [13] 43.3% | [14] 62.8% | [15] 45.2% | [16] 37.5% | [17] 13.2% | [18] 18.2%
active: [2] -8.74% | [20] -7.16%

COc1cc2oc(-c3cccc(NC(=O)c4cc(NC(=O)[C@H](C)NC(=O)OC(C)(C)C)ccc4C)c3)cc(=O)c2c(OC)c1OC
inactive: [1] 50.8% | [2] 75.5% | [3] 102% | [4] 65.4% | [5] 53.5% | [6] 68.8% | [7] 63.2% | [8] 75.4% | [9] 53.8% | [10] 87% | [19] 85.4% | [12] 69.5% | [13] 36.3% | [14] 89.1% | [15] 61.9% | [16] 53% | [20] 61.9% | [17] 62.4% | [18] 51.5%
